# According to publication PMC7862700, “An all-to-all approach to the identification of sequence-specific readers for epigenetic DNA modifications on cytosine”:
# What was measured:
# Assay in all cases: DAPPL (digital affinity profiling via proximity ligation, sequencing); 10 mM Tris-HCl pH 7.5, 50 mM NaCl, 1 mM DTT, 4% glycerol, room temperature, 30 min; GST-TFs on glutathione beads, 16-mer random dsDNA library, 0.1% formaldehyde crosslink after washing; high values mean tight binding
# Conditions in all cases: protein: recombinant; tags: N-terminal GST; dsDNA, one strand shown
# ELK1 = biological target: T1, ELK1 (Homo sapiens, UniProt P19419 1-428)
# T1 sequence: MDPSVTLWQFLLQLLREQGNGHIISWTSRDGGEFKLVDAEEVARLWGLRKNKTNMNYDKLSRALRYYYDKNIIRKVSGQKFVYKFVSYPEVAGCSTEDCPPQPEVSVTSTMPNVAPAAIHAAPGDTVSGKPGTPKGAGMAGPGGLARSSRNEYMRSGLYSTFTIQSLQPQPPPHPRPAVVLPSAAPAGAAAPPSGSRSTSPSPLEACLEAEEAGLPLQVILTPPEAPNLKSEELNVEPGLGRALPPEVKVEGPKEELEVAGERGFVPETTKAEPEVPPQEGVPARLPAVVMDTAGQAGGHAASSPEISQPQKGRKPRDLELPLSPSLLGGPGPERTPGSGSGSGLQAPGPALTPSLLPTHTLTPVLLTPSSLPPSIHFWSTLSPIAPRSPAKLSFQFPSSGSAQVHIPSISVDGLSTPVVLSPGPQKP
# Summary of the method: (§1)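 Pools were built from human transcription factors expressed in yeast as GST fusions, captured on glutathione beads and DNA-barcoded, along with a tag-only sample. Incubation with 200 nmole of a 16-mer random double-stranded DNA library lasted 30 min at room temperature in Tris/NaCl/DTT/glycerol buffer, and was followed by washing, 0.1% formaldehyde crosslinking, proximity ligation, PCR amplification and Illumina NextSeq500 sequencing. Binding signal is the quotient of each hexamer's read frequency for a factor and its frequency for the tag-only sample.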
# GABPA = biological target: T2, GABPA (Homo sapiens, UniProt Q06546 1-454)
# T2 sequence: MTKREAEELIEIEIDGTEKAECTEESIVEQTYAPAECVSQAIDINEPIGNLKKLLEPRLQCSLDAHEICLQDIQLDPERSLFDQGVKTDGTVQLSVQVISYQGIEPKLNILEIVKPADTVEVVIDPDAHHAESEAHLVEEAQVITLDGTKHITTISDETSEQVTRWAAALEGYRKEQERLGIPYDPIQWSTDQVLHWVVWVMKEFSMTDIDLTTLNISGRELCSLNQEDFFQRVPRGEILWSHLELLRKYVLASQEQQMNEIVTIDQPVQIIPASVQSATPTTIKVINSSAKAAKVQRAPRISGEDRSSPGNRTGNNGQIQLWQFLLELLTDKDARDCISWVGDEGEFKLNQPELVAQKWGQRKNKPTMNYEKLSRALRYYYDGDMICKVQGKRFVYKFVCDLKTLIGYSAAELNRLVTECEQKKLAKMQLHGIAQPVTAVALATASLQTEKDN
# Summary of the method: as §1
# ERG = biological target: T3, ERG (Homo sapiens, UniProt P11308 1-479)
# T3 sequence: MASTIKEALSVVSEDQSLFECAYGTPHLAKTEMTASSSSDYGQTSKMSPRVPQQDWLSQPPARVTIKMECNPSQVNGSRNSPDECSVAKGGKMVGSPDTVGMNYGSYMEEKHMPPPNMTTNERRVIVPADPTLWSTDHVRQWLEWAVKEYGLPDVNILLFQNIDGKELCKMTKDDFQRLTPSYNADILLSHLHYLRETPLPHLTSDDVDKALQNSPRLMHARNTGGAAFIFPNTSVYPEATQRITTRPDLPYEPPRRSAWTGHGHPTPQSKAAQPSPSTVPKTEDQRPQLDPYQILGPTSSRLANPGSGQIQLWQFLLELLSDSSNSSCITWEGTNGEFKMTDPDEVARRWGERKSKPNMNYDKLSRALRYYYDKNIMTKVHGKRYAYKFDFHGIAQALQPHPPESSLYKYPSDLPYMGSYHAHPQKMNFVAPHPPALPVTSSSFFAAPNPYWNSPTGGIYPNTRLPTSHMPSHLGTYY
# Summary of the method: as §1
# ELF1 = ELF1 (Homo sapiens, UniProt P32519 1-619)
# Summary of the method: as §1
# EHF = biological target: T4, EHF (Homo sapiens, UniProt Q9NZC4 1-300)
# T4 sequence: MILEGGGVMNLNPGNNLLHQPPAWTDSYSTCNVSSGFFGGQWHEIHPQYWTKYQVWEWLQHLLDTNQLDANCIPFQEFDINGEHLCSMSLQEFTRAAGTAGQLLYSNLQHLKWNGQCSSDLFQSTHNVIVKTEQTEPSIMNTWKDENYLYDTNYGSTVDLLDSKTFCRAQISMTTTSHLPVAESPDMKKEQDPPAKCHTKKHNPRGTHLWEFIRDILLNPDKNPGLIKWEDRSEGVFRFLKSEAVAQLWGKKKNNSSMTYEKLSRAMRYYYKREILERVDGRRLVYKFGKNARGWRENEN
# Summary of the method: as §1
# SPI1 = SPI1 (Homo sapiens, UniProt P17947 1-270)
# Summary of the method: as §1
# SPIB = SPIB (Homo sapiens, UniProt Q01892 1-262)
# Summary of the method: as §1
# FEV = biological target: T5, FEV (Homo sapiens, UniProt Q99581 1-238)
# T5 sequence: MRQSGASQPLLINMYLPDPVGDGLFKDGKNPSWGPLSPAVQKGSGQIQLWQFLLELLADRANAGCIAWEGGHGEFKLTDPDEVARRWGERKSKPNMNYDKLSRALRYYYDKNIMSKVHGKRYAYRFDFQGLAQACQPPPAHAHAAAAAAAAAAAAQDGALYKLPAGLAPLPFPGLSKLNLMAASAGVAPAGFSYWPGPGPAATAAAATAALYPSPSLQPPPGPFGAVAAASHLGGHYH
# Summary of the method: as §1
# ETV5 = ETV5 (Homo sapiens, UniProt P41161 1-510)
# Summary of the method: as §1
# ELF4 = ELF4 (Homo sapiens, UniProt Q99607 1-663)
# Summary of the method: as §1
# ELF3 = biological target: T6, ELF3 (Homo sapiens, UniProt P78545 1-371)
# T6 sequence: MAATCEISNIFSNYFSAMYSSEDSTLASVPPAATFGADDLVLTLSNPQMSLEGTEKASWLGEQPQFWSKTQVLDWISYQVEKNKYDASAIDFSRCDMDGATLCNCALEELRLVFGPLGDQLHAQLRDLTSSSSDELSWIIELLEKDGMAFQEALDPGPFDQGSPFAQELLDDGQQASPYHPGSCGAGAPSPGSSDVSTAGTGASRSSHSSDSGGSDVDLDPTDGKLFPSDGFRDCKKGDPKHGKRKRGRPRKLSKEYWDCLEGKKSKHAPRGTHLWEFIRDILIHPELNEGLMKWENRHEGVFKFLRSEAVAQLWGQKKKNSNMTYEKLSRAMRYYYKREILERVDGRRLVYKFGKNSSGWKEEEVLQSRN
# Summary of the method: as §1
# ETV1 = ETV1 (Homo sapiens, UniProt P50549 1-477)
# Summary of the method: as §1
# ERF = biological target: T7, ERF (Homo sapiens, UniProt P50548 1-548)
# T7 sequence: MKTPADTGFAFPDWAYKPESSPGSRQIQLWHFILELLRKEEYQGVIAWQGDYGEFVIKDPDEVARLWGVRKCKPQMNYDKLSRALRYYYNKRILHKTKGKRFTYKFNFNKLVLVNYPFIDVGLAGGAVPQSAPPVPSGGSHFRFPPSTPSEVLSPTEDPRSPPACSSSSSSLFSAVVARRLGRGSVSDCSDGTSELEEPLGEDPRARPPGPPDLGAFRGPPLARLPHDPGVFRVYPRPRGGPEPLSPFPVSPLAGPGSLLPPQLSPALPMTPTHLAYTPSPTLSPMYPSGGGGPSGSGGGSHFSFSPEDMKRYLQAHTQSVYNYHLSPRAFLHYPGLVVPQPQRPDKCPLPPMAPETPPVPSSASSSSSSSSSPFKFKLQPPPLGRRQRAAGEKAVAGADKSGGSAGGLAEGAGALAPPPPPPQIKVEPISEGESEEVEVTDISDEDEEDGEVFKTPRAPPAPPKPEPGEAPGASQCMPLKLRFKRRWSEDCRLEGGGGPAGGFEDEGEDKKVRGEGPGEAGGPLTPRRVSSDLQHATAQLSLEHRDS
# Summary of the method: as §1
# ETV3L = biological target: T8, ETV3L (Homo sapiens, UniProt Q6ZN32 1-361)
# T8 sequence: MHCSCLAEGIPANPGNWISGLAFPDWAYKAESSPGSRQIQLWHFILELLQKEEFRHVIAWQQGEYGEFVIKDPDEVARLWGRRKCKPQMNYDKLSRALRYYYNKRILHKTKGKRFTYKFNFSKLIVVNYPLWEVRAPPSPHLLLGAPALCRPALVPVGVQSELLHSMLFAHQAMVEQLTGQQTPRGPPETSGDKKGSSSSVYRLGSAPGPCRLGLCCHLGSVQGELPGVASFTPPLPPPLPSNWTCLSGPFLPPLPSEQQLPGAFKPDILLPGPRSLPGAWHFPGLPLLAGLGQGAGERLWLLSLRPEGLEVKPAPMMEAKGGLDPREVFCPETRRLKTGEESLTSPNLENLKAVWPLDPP
# Summary of the method: as §1
# ETS2 = biological target: T9, ETS2 (Homo sapiens, UniProt P15036 1-469)
# T9 sequence: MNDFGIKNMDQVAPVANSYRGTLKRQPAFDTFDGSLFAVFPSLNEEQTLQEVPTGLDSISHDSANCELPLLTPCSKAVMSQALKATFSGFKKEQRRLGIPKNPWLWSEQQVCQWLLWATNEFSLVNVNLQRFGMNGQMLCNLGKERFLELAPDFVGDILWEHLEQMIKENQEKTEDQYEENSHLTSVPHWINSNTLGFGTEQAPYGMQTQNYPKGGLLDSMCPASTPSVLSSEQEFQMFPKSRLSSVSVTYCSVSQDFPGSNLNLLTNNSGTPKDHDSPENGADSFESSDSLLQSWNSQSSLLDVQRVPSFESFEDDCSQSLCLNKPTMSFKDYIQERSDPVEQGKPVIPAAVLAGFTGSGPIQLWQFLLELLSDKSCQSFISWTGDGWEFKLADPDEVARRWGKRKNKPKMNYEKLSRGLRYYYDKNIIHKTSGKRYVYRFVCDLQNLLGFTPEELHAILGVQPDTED
# Summary of the method: as §1
# SPDEF = biological target: T10, SPDEF (Homo sapiens, UniProt O95238 1-335)
# T10 sequence: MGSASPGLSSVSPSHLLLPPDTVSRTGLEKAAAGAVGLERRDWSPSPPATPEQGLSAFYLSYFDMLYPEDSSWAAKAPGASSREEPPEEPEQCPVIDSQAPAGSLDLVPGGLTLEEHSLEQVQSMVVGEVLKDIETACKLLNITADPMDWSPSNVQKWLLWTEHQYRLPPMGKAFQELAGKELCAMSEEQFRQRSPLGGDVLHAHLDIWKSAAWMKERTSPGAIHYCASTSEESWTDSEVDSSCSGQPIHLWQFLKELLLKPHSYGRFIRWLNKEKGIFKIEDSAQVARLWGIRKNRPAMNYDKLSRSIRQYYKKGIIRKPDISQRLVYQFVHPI
# Summary of the method: as §1
# ETV7 = biological target: T11, ETV7 (Homo sapiens, UniProt Q9Y603 1-341)
# T11 sequence: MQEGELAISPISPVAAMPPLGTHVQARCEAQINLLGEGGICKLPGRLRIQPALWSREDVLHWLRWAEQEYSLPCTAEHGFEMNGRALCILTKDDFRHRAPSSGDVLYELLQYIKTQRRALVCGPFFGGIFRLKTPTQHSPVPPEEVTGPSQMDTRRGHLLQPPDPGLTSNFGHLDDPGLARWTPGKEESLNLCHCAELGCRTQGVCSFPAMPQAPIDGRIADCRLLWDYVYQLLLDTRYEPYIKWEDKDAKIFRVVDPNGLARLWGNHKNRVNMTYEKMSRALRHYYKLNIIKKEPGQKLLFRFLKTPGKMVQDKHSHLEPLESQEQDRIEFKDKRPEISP
# Summary of the method: as §1
# ETV3 = biological target: T12, ETV3 (Homo sapiens, UniProt P41162-2 1-143)
# T12 sequence: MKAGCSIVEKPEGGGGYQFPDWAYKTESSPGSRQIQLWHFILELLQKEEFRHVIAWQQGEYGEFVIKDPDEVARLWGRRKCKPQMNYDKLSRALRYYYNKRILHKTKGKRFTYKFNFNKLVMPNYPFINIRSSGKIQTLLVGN
# Summary of the method: as §1
# ETV6 = ETV6 (Homo sapiens, UniProt P41212 1-452)
# Summary of the method: as §1
# Chain of ELF4 (Q99607 whole entry): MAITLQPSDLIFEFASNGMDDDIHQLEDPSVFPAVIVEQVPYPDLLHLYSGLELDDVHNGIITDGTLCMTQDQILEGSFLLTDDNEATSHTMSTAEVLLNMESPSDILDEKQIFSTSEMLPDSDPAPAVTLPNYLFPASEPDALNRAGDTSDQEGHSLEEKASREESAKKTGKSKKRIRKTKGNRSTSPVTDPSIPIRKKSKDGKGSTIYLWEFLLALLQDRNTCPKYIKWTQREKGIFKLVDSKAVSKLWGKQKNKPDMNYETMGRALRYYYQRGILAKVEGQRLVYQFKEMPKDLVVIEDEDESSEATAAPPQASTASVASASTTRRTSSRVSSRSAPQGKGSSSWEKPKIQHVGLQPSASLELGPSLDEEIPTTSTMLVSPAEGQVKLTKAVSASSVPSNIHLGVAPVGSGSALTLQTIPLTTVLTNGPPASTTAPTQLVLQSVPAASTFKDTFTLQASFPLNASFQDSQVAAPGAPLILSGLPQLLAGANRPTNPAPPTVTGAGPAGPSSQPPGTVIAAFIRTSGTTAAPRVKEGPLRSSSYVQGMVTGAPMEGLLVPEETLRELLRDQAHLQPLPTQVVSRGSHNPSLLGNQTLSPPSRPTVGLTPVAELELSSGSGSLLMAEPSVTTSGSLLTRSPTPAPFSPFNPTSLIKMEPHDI
# Chain of ETV6 (P41212 whole entry): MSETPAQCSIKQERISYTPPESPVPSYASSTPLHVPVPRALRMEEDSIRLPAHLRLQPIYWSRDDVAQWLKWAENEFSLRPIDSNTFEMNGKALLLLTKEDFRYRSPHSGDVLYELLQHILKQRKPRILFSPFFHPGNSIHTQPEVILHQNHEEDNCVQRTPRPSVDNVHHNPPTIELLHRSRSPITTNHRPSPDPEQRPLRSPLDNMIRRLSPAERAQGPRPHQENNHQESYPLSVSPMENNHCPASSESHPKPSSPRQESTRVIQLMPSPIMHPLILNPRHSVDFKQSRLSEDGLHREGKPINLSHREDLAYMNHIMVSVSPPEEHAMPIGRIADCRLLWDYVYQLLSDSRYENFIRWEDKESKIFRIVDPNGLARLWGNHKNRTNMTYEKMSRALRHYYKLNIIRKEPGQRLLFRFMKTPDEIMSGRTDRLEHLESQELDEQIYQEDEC
# Chain of ETV1 (P50549 whole entry): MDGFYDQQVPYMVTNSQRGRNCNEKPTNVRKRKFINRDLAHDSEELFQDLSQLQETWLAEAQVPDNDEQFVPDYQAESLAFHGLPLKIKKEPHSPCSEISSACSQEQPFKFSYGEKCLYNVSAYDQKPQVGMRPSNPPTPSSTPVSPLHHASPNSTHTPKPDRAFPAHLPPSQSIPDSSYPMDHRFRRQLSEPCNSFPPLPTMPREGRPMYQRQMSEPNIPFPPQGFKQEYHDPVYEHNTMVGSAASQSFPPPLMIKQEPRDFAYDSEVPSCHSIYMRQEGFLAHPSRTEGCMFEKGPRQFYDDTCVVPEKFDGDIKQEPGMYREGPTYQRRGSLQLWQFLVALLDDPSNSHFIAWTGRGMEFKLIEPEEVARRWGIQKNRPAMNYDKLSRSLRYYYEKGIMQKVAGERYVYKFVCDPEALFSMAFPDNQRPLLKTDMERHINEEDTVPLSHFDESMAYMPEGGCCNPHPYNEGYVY
# Chain of SPIB (Q01892 whole entry): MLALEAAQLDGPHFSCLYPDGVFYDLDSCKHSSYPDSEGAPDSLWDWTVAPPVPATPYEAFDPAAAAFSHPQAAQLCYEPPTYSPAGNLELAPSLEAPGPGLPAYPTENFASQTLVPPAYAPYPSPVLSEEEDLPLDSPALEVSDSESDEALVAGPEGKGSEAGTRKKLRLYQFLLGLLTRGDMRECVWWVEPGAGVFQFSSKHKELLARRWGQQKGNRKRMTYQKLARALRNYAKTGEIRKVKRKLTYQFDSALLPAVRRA
# Chain of ETV5 (P41161 whole entry): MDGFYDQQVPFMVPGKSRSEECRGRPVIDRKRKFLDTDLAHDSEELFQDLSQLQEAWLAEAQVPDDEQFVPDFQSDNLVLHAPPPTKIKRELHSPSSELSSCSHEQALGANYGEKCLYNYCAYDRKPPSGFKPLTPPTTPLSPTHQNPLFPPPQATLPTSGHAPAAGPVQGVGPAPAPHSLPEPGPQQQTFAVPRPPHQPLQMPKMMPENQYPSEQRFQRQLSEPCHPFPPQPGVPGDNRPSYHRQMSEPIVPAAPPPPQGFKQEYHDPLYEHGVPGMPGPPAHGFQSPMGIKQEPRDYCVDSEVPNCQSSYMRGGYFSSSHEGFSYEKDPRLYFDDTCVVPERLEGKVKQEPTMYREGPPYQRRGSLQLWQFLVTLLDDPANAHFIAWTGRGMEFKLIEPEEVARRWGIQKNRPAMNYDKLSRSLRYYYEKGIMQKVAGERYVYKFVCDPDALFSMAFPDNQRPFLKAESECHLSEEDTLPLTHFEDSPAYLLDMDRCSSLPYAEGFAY
# Chain of ELF1 (P32519 whole entry): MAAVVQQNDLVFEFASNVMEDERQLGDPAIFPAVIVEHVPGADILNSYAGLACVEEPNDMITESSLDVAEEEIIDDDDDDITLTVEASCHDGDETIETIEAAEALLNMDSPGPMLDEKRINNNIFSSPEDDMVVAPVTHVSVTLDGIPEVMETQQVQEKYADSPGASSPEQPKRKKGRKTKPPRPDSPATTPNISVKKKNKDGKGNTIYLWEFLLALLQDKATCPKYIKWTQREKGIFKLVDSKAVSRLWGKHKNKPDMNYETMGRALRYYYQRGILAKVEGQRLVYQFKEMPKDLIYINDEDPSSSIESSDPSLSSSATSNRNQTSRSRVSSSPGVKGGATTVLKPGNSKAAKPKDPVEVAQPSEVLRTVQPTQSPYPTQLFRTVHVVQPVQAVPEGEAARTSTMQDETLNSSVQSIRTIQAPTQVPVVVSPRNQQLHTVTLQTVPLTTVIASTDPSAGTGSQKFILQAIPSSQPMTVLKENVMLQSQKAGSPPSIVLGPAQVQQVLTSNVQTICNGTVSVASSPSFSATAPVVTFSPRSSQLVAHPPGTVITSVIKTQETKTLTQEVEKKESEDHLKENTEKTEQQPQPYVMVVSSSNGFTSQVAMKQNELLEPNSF
sequence,measurement,setting,value
AACCGC,binding signal,ELK1,"1.07 fold enrichment (6-mer frequency, TF over GST control)"
same,binding signal,GABPA,"1.1 fold enrichment (6-mer frequency, TF over GST control)"
same,binding signal,ERG,"1.09 fold enrichment (6-mer frequency, TF over GST control)"
same,binding signal,ELF1,"1.11 fold enrichment (6-mer frequency, TF over GST control)"
same,binding signal,EHF,"1.18 fold enrichment (6-mer frequency, TF over GST control)"
same,binding signal,SPI1,"1.04 fold enrichment (6-mer frequency, TF over GST control)"
same,binding signal,SPIB,"1.12 fold enrichment (6-mer frequency, TF over GST control)"
same,binding signal,FEV,"1.09 fold enrichment (6-mer frequency, TF over GST control)"
same,binding signal,ETV5,"1.09 fold enrichment (6-mer frequency, TF over GST control)"
same,binding signal,ELF4,"1.12 fold enrichment (6-mer frequency, TF over GST control)"
same,binding signal,ELF3,"1.1 fold enrichment (6-mer frequency, TF over GST control)"
same,binding signal,ETV1,"1.02 fold enrichment (6-mer frequency, TF over GST control)"
same,binding signal,ERF,"1.08 fold enrichment (6-mer frequency, TF over GST control)"
same,binding signal,ETV3L,"1.08 fold enrichment (6-mer frequency, TF over GST control)"
same,binding signal,ETS2,"1.1 fold enrichment (6-mer frequency, TF over GST control)"
same,binding signal,SPDEF,"1.11 fold enrichment (6-mer frequency, TF over GST control)"
same,binding signal,ETV7,"1.07 fold enrichment (6-mer frequency, TF over GST control)"
same,binding signal,ETV3,"1.08 fold enrichment (6-mer frequency, TF over GST control)"
same,binding signal,ETV6,"1.19 fold enrichment (6-mer frequency, TF over GST control)"
